According to the supplement of paper PMC6555819:

Experiments:
Experiment in all cases: PBM binding z-score (relative to random genomic background probes); higher = stronger binding; sequences stand for … in GC…GCGATTGACAGCGTAGAATGAAGG
[1] = test system: PPARg:RXRa DBDmut IVT, anti-RXR (DBD mutation: RXRa K156A/R161A, NR concentration 270 nM, RXRa partner concentration 90 nM)
Summary of the method: (§1)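 The probes on custom Agilent 4×180K protein-binding microarrays were double-stranded, with 34-nt variable regions bearing direct-repeat seeds, single-nucleotide variants, half-site ablations and random human genomic background sequences. Incubation lasted 1 h with ligand-free nuclear receptor dimers in PBS pH 7.4, 2% milk, 0.02% Triton X-100, 1 mM DTT, 0.2 mg/mL BSA and 0.4 mg/ml salmon testes DNA. Antibodies against each partner (one per run) detected bound dimers, and fluorescence scans were regression-normalized. Binding z-scores take the random background probes as reference.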

[2] = test system: PPARg:RXRa IVT, anti-PPARg (NR concentration 270 nM, RXRa partner concentration 90 nM)
Summary of the method: as §1

[3] = test system: PPARg DBDmut:RXRa IVT, anti-PPARg (DBD mutation: PPARg1 K132A/R137A, NR concentration 270 nM, RXRa partner concentration 90 nM)
Summary of the method: as §1

[4] = test system: PPARg DBDmut IVT, anti-PPARg (DBD mutation: PPARg1 K132A/R137A, NR concentration 270 nM)
Summary of the method: as §1

[5] = test system: PPARg homodimer (NR concentration 180 nM)
Summary of the method: as §1

[6] = test system: PXR:RXRa (NR concentration 270 nM, RXRa partner concentration 90 nM)
Summary of the method: as §1

[7] = test system: PXR homodimer (NR concentration 270 nM)
Summary of the method: as §1

[8] = test system: RARa:RXR (NR concentration 270 nM, RXRa partner concentration 90 nM)
Summary of the method: as §1

[9] = test system: RARa homodimer (NR concentration 270 nM)
Summary of the method: as §1

[10] = test system: RARb:RXRa (NR concentration 270 nM, RXRa partner concentration 90 nM)
Summary of the method: as §1

Sequence | PBM binding z-score [1] | PBM binding z-score [2] | PBM binding z-score [3] | PBM binding z-score [4] | PBM binding z-score [5] | PBM binding z-score [6] | PBM binding z-score [7] | PBM binding z-score [8] | PBM binding z-score [9] | PBM binding z-score [10]
TCTATCAGTTGATTAGGGCAACCGAAACAGCGGA | 1.54 | 1.42 | 0.737 | 0.547 | -0.273 | 0.154 | -0.238 | 0.11 | -0.12 | 0.747
AGAATGAGGGTATACGTAGATCAGGGAAGAAAGT | 2.6 | 0.629 | 0.622 | 0.525 | 0.231 | 0.14 | 0.655 | 0.0305 | -0.0376 | 0.267
CAAACTAGGTCATAGGTCAAAGTCGAGCCAACCA | 8.12 | 8.93 | 3.18 | 1.68 | 3.4 | 5.05 | 0.241 | 7.38 | 0.929 | 4.76
ATATGTAGGTTAAGGGCCATTCAGGTTGGTTCGC | 7.52 | 6.88 | 2.91 | 2.4 | 1.27 | 0.874 | 0.768 | 0.938 | 0.601 | 1.5
ATCGAAAGGTCTAGGTGAGTATAGAGAAAGGGAA | 0.689 | 1.37 | 0.807 | 0.731 | 0.408 | 0.216 | 0.272 | 0.406 | 0.837 | 1.71
CGTCCAAGGTCAGCACGTCAGTGAAAGCGACGTG | 2.18 | 2.13 | 0.0717 | 0.0669 | 1.85 | 2.31 | 0.247 | 3.39 | 0.134 | 4.89
ATCTTTAGGTAACCAAGTTCAGTGAATGCCGAAC | 2.35 | 1.85 | 1.09 | 1.61 | 0.811 | 2.06 | 1.53 | 1 | 0.564 | 1.31
TCTCGGAGGCCACGAAGGTCAGAGCTTTCCAGAG | 1.55 | 1.81 | -1.16 | -1.03 | 0.239 | 2.19 | 0.613 | 2.29 | -1.17 | 3.38
GGAACGAGGGCATTCGAGATGATAGCATGGCGAT | 2.56 | 2.34 | -0.145 | -0.476 | -0.199 | 0.623 | 0.0214 | 0.232 | -0.236 | 1.72
CCTAGGAGGACAGAAGGTCAGAGCTGTCCGCTTT | 0.0548 | 0.781 | -1.45 | -0.918 | 0.868 | 1.59 | -0.0903 | 1.98 | 0.629 | 3.02
CGAACTAGGTCAGAACAGGACAGTGCAGGATGAT | 7.46 | 7.27 | 0.839 | 0.368 | 1.18 | 0.783 | 0.225 | 0.999 | 0.221 | 2.96
TCGAGTAGGTTACCAATGGCGCATTCAGCTTTCT | 3.69 | 2.51 | 0.479 | -0.462 | -0.236 | 0.00763 | -0.811 | 0.064 | -0.676 | 0.628
AGAATGAGGTTAAGATCAGAGAAACAGAATACAT | 2.25 | 2.51 | 1.54 | 1.04 | 0.538 | 1.22 | 0.611 | 2.03 | 0.226 | 1.86
TCTTGTAGATCATGCAGGTTAAGAAAGCCTGAGT | 1.44 | 0.879 | 0.847 | 1.07 | 0.117 | 0.641 | 0.527 | 0.812 | 0.221 | 0.285
CCTACTGGGCCACGAAAGTTCATTGATTCAGTGA | 6.16 | 5.56 | 0.407 | 0.518 | 1.35 | 4.97 | 6.21 | 2.03 | -0.507 | 2.72
CCTACTGGGCCAAAGGTCATTGCTTCCAATGCTC | 5.34 | 6.61 | -0.293 | 0.248 | 2.84 | 5.39 | 1.64 | 5.98 | 0.417 | 4.49
ATCTCTAGGTAAAGTTCGGTGAAAGATCGATAGA | 2.6 | 2.15 | 1.46 | 1.56 | 0.996 | 0.633 | 0.941 | 0.644 | 1.22 | 0.896
GCATATGGGTAATACAAGGTGAAAGTCCGATTGT | 3.34 | 2.47 | 0.702 | 0.516 | 0.3 | 0.344 | 0.0703 | 1.08 | 0.617 | 0.416
AGAATGAGGTTACCAAAGAGCAGGGAAACGCTTG | 3.47 | 2.96 | 0.794 | -0.0129 | 0.046 | 1.05 | -0.21 | 1.71 | -0.396 | 2

Sequence | PBM binding z-score [1] | PBM binding z-score [2] | PBM binding z-score [3] | PBM binding z-score [4] | PBM binding z-score [5] | PBM binding z-score [6] | PBM binding z-score [7] | PBM binding z-score [8] | PBM binding z-score [9] | PBM binding z-score [10]
CTCGAAAGGTCGGTTGAGCTGAGTATACGGATAA | 0.0426 | 0.318 | -0.21 | -0.532 | 0.0115 | 0.392 | -0.439 | 0.834 | 0.167 | 2.58
CTCGAAATGTCGTGCTCAGGTGAGTATACCAAAC | -0.127 | 0.323 | 0.0105 | 0.169 | -0.101 | -0.206 | -0.0833 | 0.0583 | 0.245 | 0.417
TATACAGAGTCAAAGGCCAGAGTACGAATGTCGA | -0.677 | 0.809 | 0.657 | 0.798 | 0.172 | 0.3 | 0.152 | 0.733 | -0.267 | 1.19
CCTGCTACGTCAATGGTCAGCTAAAGCAGCTCGC | 0.218 | -0.566 | -1.15 | -0.483 | -0.41 | -0.469 | -0.413 | -0.14 | -0.629 | 0.0938
TTACCAAGGTGAAGGCCGTTGATCCCTCTGTAGA | 1.67 | 2.18 | -0.266 | 0.1 | 0.061 | 0.0988 | -0.493 | 0.33 | -0.621 | 1.34
TCTTGTAGATCAATAGAGGTTTAGAAAGTGCGCT | 1.65 | 0.249 | 0.996 | 0.224 | -0.539 | 0.49 | -0.0138 | 0.588 | 0.0314 | -0.311
ACACACAGGTGAGTGAAGGTAACTCAGCTGGACG | 0.846 | 1.04 | 0.1 | -0.00713 | 0.147 | -0.122 | -0.17 | 0.0752 | -0.0711 | 0.791
AGTCAAATTTCAGGACGAGGTAACGTAAAGCACG | -0.406 | 0.239 | 0.677 | 0.285 | 0.523 | -0.111 | 0.169 | 0.428 | 0.17 | 0.269
ATACCAAGGTGATCGTGAGGTTGTTGATACTAAC | 0.768 | 0.997 | 0.831 | 0.892 | 0.541 | 0.741 | 0.299 | 0.978 | 0.0495 | 0.63
ACTATTAGTTGAGACGAGGGCAACTGATAGGTTG | 0.393 | 0.643 | 1.37 | 1.23 | 0.253 | 1.22 | 0.231 | 0.44 | 0.299 | 1.16
GATACAGGGTCAGCTAGGGGCCAGAGTATGGAAA | 1.75 | 2.41 | -0.163 | -0.667 | 3.15 | 2.94 | -0.0214 | 4.97 | 0.262 | 4.22
CCGACTGGGGCATAAGATTACCATAAGCCAGCCC | 3.26 | 1.75 | -0.988 | -1.17 | 0.089 | -0.666 | -0.41 | -0.621 | -0.486 | 0.112
ACTAGTTGGTCAGCTCAGGTCACACACAATTCGG | 1.24 | 2.1 | 0.448 | 1.3 | 1.64 | 3.54 | 0.961 | 2.58 | 1.11 | 2.7
TATACAGGGCCAAAGGCCAGAGTACGAATGTCGA | -0.282 | 1.6 | 0.275 | -0.0589 | 0.362 | -0.0978 | -0.0965 | 0.479 | -0.305 | 1.53
AGAACGCGGGCAATGAGTTGATAGCACGGGTGGC | 0.179 | -0.0527 | 0.2 | -0.67 | -0.548 | -0.0595 | 0.229 | -0.166 | -0.629 | 0.349
TCCAGTTGGTCACGGAGGTCACACACGACGGGTA | 2.14 | 3.9 | 0.387 | 0.563 | 2.63 | 4.5 | 1.2 | 4.33 | 0.942 | 4
ATCGAAAGGTCGAAGGTGATTATACCCACCCGAA | 0.155 | 2 | 1.25 | 0.935 | 1.86 | 2.89 | 0.393 | 4.03 | 0.957 | 3.5
ATATGTAGGTAAAGGGTCATTCAGGTTGGTTCGC | 7.14 | 7.26 | 2.33 | 1.19 | 3.33 | 5.22 | 2.87 | 5.04 | 2.48 | 3.53
CCTTACGGGTCACTCCAGGTTATGGCATCGGAGT | 2.6 | 3.76 | -0.451 | -0.505 | 1.71 | 4.55 | 0.182 | 3.46 | 0.437 | 3.78
